Data published in the supplement of paper PMC6555819.

The sequences below were run on PPARg:RXRa 30nM:10nM, anti-RXR (NR concentration 30 nM, RXRa partner concentration 10 nM) (assay: PBM binding z-score (relative to random genomic background probes); higher = stronger binding; sequences stand for … in GC…GCGATTGACAGCGTAGAATGAAGG).
In short: (§1)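 Antibodies against each partner of ligand-free nuclear receptor dimers (one per run) detected binding on custom Agilent 4×180K protein-binding microarrays after 1 h incubation. The double-stranded probes had 34-nt variable regions carrying direct-repeat seeds, single-nucleotide variants, half-site ablations and random human genomic background sequences. Binding z-scores, from regression-normalized fluorescence, use the random background probes as reference.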

| Sequence | PBM binding z-score |
| --- | --- |
| ACCGAAAGGTCGAGGTGAGTATAGAGAAAGGGAA | 1.22 |
| CCTAGCAGGCCAATCTGGGTCACTCATGGCTTGA | 0.0126 |
| CCTTACGGGTCACTCCAGGTTATAGCATCGGAGT | 1.18 |
| CGAATTAGGTCATCCAGGACAGTGAATACATTGA | 3.78 |
| CAAACTAGGTCAAAGTCAAAGTCGGTTTGTGCCA | 6.17 |
| TCTTGTAGATCAAACGTTAAGAAAGCCGAAGCCT | 3.27 |
| TCTTGTAGATCAACAGGAGGTTAGGAAAGATCGA | 2.59 |
| CAAACTAGGTCAAGAGTTCAAAGTCCGCTTCCCG | 6.8 |
| CCCAGTAGGTTATGGGGCATTCAGGCAACGGTGA | 4.14 |
| CGTCCAATGTCAGCAGGTCAGTGAAAGCGACGTG | -0.882 |
| ATCGAAAGGACGACGAGGTGAGTATACACCGTTT | 0.318 |
| ATATGCAGGTTAGCTGGGGTCATTCAGACTAGGC | 0.768 |
| TTACCAAGGTGAAGGTCGTTGACCCCTCTGTAGA | 2.37 |
| CCTTACGGGTCACGAGGTTAAAGCACGACGAGCG | 3.78 |
| GCGACTGGGGCAAAGCAGGTTAACATAAGGTTGG | 0.0162 |
| ATATGTAGGTTATCGGGTCATTGAGTTTGCGCAT | 3.44 |
| CCTAGCTGGTCAGGAGGTCACACACCGGATATGA | 1.08 |
| TCTTGTAGATCCATAGAGGTTAAGAAAGTGCGCT | 2.32 |
| TAGCCTGGGTCATTGGGCCAGTATAGTACGCATC | 0.89 |
| TTACCAAGGTGAAGGTCTTTGATCCCTCTGTAGA | 0.89 |

| Sequence | PBM binding z-score |
| --- | --- |
| ACAAGTTGGTCAGCTGAGGTCACACACAATTCGG | 0.435 |
| CGCACTAGGTCAAGGACAGTGAATCTCCGCACGC | 3.25 |
| ATACCAAGGTGATCGTGAGGTCCTTGATACTAAC | -0.102 |
| ACAATGAGGTTATACGTAGATCAGGGAAGAAAGT | 0.688 |
| AGAACGAGGGCAATGAGGTGATAGCACGGGTGGC | -0.142 |
| GGAACGAGGGCATTCGAGTTGATAACATGGCGAT | -0.0941 |
| TCGAGTAGGTTACCAATGGGGCATTAAGCTTTCT | 1.39 |
| CCTACTGGGCCATTCAGAGGTCGTTGATCATATG | -0.074 |
| GGAATGAGGGCATTCGAGTTGATAGCATGGCGAT | 0.439 |
| ATATCTAGGTTAAGGGTCATTCAGGTTGGTTCGC | 10.8 |
| CCTGCTAGGTGAATGGTCAGCTAAAGCAGCTCGC | 2.1 |
| CGAACGAGGGCATGAGTTGATAGCGAATGCCGAT | 0.171 |
| TTACCAAGGTGAGCTGTGGTCGTTGATCCAACTC | -0.507 |
| CCTATTAGTTGACCATAAGGGCAACCGTAGCTCG | 0.0256 |
| ATCACTAGGTAAAAGTTCAGTGAATCCCGAGGAT | 7.65 |
| AGAATGAGGTTAAGCTCAGGGAAACAGAATACAT | 0.895 |
| TAGCCTAGGTCATTAGGCCAGTATAGTACGCATC | 1.05 |
| AGTCAAAGTACATCTAGGTAACGTAAGATATGCT | 0.46 |
| CAAACTAGATCAAGAGGTCAAAGTCCGCTTCCCG | 2.67 |
| GGAACGAGGGCAAAGTTGATAGTATCTGTCGACG | 6.78 |

The sequences below were run on PPARg:RXRa 90nM:30nM, anti-RXR (NR concentration 90 nM, RXRa partner concentration 30 nM) in the same assay as above.
In short: as §1

| Sequence | PBM binding z-score |
| --- | --- |
| ACCGAAAGGTCGAGGTGAGTATAGAGAAAGGGAA | 2.51 |
| CCTAGCAGGCCAATCTGGGTCACTCATGGCTTGA | 0.944 |
| CCTTACGGGTCACTCCAGGTTATAGCATCGGAGT | 2.57 |
| CGAATTAGGTCATCCAGGACAGTGAATACATTGA | 6.07 |
| CAAACTAGGTCAAAGTCAAAGTCGGTTTGTGCCA | 8.03 |
| TCTTGTAGATCAAACGTTAAGAAAGCCGAAGCCT | 3.48 |
| TCTTGTAGATCAACAGGAGGTTAGGAAAGATCGA | 1.79 |
| CAAACTAGGTCAAGAGTTCAAAGTCCGCTTCCCG | 8.19 |
| CCCAGTAGGTTATGGGGCATTCAGGCAACGGTGA | 5.66 |
| CGTCCAATGTCAGCAGGTCAGTGAAAGCGACGTG | -0.158 |
| ATCGAAAGGACGACGAGGTGAGTATACACCGTTT | 0.299 |
| ATATGCAGGTTAGCTGGGGTCATTCAGACTAGGC | 2.26 |
| TTACCAAGGTGAAGGTCGTTGACCCCTCTGTAGA | 3.77 |
| CCTTACGGGTCACGAGGTTAAAGCACGACGAGCG | 6.28 |
| GCGACTGGGGCAAAGCAGGTTAACATAAGGTTGG | 0.614 |
| ATATGTAGGTTATCGGGTCATTGAGTTTGCGCAT | 5.94 |
| CCTAGCTGGTCAGGAGGTCACACACCGGATATGA | 2.74 |
| TCTTGTAGATCCATAGAGGTTAAGAAAGTGCGCT | 1.65 |
| TAGCCTGGGTCATTGGGCCAGTATAGTACGCATC | 2.1 |
| TTACCAAGGTGAAGGTCTTTGATCCCTCTGTAGA | 2.12 |

| Sequence | PBM binding z-score |
| --- | --- |
| ACAAGTTGGTCAGCTGAGGTCACACACAATTCGG | 1.74 |
| CGCACTAGGTCAAGGACAGTGAATCTCCGCACGC | 5.37 |
| ATACCAAGGTGATCGTGAGGTCCTTGATACTAAC | -0.134 |
| ACAATGAGGTTATACGTAGATCAGGGAAGAAAGT | 0.925 |
| AGAACGAGGGCAATGAGGTGATAGCACGGGTGGC | 0.347 |
| GGAACGAGGGCATTCGAGTTGATAACATGGCGAT | 0.231 |
| TCGAGTAGGTTACCAATGGGGCATTAAGCTTTCT | 1.18 |
| CCTACTGGGCCATTCAGAGGTCGTTGATCATATG | 0.672 |
| GGAATGAGGGCATTCGAGTTGATAGCATGGCGAT | 1.05 |
| ATATCTAGGTTAAGGGTCATTCAGGTTGGTTCGC | 12.4 |
| CCTGCTAGGTGAATGGTCAGCTAAAGCAGCTCGC | 3.81 |
| CGAACGAGGGCATGAGTTGATAGCGAATGCCGAT | 1.04 |
| TTACCAAGGTGAGCTGTGGTCGTTGATCCAACTC | 0.106 |
| CCTATTAGTTGACCATAAGGGCAACCGTAGCTCG | 0.357 |
| ATCACTAGGTAAAAGTTCAGTGAATCCCGAGGAT | 9.23 |
| AGAATGAGGTTAAGCTCAGGGAAACAGAATACAT | 1.48 |
| TAGCCTAGGTCATTAGGCCAGTATAGTACGCATC | 2.14 |
| AGTCAAAGTACATCTAGGTAACGTAAGATATGCT | 0.326 |
| CAAACTAGATCAAGAGGTCAAAGTCCGCTTCCCG | 4.71 |
| GGAACGAGGGCAAAGTTGATAGTATCTGTCGACG | 7.32 |
